Rows were chosen to be rich in hits. Some 2.3% of all compounds tested hit in one or more screens of this group.
CHO-K1 Ca PAM – nonselective activator or artifact in parental CHO-K1 calcium assay; ATP EC20, Fluo-8 calcium fluorescence; 0% at ATP EC20, 100% at ATP max; activation, % at 3 µM; actives 0.02% (n = 360,000); AID 602247;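 active = activation above the run cutoff, the mean activation of all test compounds plus 3 SD, cut at about 40% in these data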;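 note: peak over basal fluorescence ratio in a 140 s read after ATP addition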
CHO-K1 Ca antag – nonselective inhibitor or artifact in parental CHO-K1 cells; actives 0.6% (n = 360,000); AID 602250; ATP-induced calcium, Fluo-8 fluorescence; inhibition, % at 3 µM;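 active = inhibition above a per-plate cutoff, the plate's mean sample inhibition plus 3 SD, cut at about 24% in these data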
CHO-K1 Ca ag – counter-screen for M1 agonists: effect in parental CHO-K1 cells; Fluo-8 calcium fluorescence; scaled to maximal ATP response, vehicle zero; activation, % at 3 µM; actives 0.48% (n = 360,000); AID 602248; in the data active = activation above about 15%;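 note: untransfected CHO-K1 host cells lacking M1 receptor as counterscreen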
CHRM1 agonist – human M1 muscarinic receptor agonism; P11229; CHO-K1 hM1, Fluo-8 calcium fluorescence, agonist mode; 0% DMSO, 100% acetylcholine EC100; activation, % at 3 µM; actives 0.33% (n = 360,000);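 active = activation above the run's mean compound activation plus 3 SD, cut at about 16% in these data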;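 note: peak over basal fluorescence ratio within a 140 s kinetic read after compound addition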
Target sequence (P11229 whole entry, looked up): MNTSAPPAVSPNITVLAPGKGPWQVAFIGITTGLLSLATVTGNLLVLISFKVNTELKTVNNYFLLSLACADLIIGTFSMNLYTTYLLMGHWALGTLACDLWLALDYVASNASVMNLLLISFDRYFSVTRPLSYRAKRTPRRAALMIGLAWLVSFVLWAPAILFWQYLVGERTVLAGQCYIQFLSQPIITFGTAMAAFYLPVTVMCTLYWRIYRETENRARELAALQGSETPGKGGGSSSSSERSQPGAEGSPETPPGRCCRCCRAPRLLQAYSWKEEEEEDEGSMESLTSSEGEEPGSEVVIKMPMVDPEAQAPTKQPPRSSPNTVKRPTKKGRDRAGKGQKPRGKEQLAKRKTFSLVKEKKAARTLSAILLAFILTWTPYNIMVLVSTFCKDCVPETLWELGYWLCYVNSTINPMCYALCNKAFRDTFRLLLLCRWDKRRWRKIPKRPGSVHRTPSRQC
M1 antag – human CHRM1 antagonism. P11229. CHO-K1 hM1, Fluo-8 calcium fluorescence, ACh EC80 antagonist. inhibition, % at 3 µM. actives 1.3% (n = 360,000). AID 588852;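 active = percent inhibition above its own plate's cutoff, namely the mean of that plate's compound wells plus 3 SD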;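 note: peak over basal fluorescence ratio during 140 s after agonist addition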
CHRM1 PAM – human CHRM1 positive allosteric modulation. P11229. CHO-K1 hM1, Fluo-8 calcium fluorescence, ACh EC20; 0% = ACh EC20, 100% = maximal ACh. activation, % at 3 µM. actives 0.088% (n = 360,000); in the data active = activation above about 19%, passing the limit was not always enough
Hits are given with their value; . = inactive.

SMILES	CHO-K1 Ca PAM	CHO-K1 Ca antag	CHO-K1 Ca ag	CHRM1 agonist	M1 antag	CHRM1 PAM
CCCCOc1ccc(Br)cc1CSC(=N)N	.	34	.	.	26	.
Cc1cc(Cl)ccc1OCCCC(=O)NNC(=O)c1ccccc1O	.	.	.	.	.	.
O=C(c1cc2ccccc2o1)N1CCN(S(=O)(=O)c2ccc(F)c(F)c2F)CC1	.	.	.	.	.	.
COc1cccc(C(=O)NNC(=O)c2sccc2-n2cccc2)c1	.	.	17.7	.	.	.
Cn1ccc2c(-c3ccc(F)cc3)cc3c(c21)C1CCC3C1 (centres undefined)	.	.	.	.	.	.
COc1ccc2[nH]cc(CCNC(=O)COc3ccc4ccc(=O)oc4c3)c2c1	.	.	.	.	.	.
CCN(CC)CCNC(=O)c1ccc(NC(=O)c2ccc(S(=O)(=O)N(C)c3ccccc3OC)cc2)cc1	.	.	.	.	41.3	.
O=C(O)[C@@H](c1ccccc1)N1Cc2ccccc2C1=O	.	30.3	.	.	.	.
O=C(CCNS(=O)(=O)c1cccc2nsnc12)N1CCN(c2ccccn2)CC1	.	.	.	.	89.4	.
COc1ccc(C(C(=O)NC2CCCC2)N(C(=O)c2ccoc2C)c2ccccc2)cc1 (centres undefined)	.	.	.	.	.	.
O=c1oc2ccccc2c(Nc2ccc(F)cc2)c1[N+](=O)[O-]	.	.	19	.	.	.
COc1ccc(NC(=O)NC(C)c2ccccc2)cc1 (centres undefined)	.	.	.	.	.	.
Fc1ccccc1-c1csc(=Nc2cccnc2)n1CCCn1ccnc1	.	.	.	.	30.4	.
CNC(=S)Nc1cccc(C(=O)OC)c1	.	.	.	.	.	.
OC1(C#CCN2CCCC2)c2ccccc2-c2ccccc21	.	.	.	.	85	.
O=C(NCc1ccccc1)c1ccc(C2SCC(=O)N2Cc2ccccc2)cc1 (centres undefined)	.	.	.	.	59	.
CC(=O)c1sc(N/N=C\c2cccc(Br)c2)nc1C	.	.	16.9	.	.	.
Cc1ccc(CCNC(=O)C2CCCN(c3ncnc4c3nc3n4CCCCC3)C2)cc1 (centres undefined)	.	.	.	.	.	.
CC(C)CC(=O)OC1C(N2CCOCC2)c2c(ccc(/C=C/C(=O)N3CCOCC3)c2O)OC1(C)C (centres undefined)	.	.	15	.	.	.
CC(C)(C)OC(=O)NCc1ccc(CNC(=O)c2nc[nH]c2C(=O)NCc2ccc(CNC(=O)OC(C)(C)C)cc2)cc1	.	29.1	.	.	.	.
Cc1ccc(O)c([C@H](CCN(C(C)C)C(C)C)c2ccccc2)c1	.	.	.	.	100	.
COc1ccccc1CNC(=O)c1cccc(S(=O)(=O)N2CCN(C)CC2)c1	.	.	.	.	.	.
CN(CC(=O)Nc1ccccc1Cl)C(=O)COC(=O)/C=C/c1ccccc1	.	.	.	.	.	.
NC(=O)COC(=O)c1cc(-c2cccs2)nn1-c1ccccc1	.	.	.	.	.	.
CSc1ccccc1NS(=O)(=O)c1cccc2nonc12	.	.	.	.	.	.
SMILES	CHO-K1 Ca PAM	CHO-K1 Ca antag	CHO-K1 Ca ag	CHRM1 agonist	M1 antag	CHRM1 PAM
COCCNC(=O)CN1C(=O)CSc2cc(S(=O)(=O)N3CCCCCC3)ccc21	.	35	.	.	.	.
COc1ccc(S(=O)(=O)N2CCOCC2)cc1NC(=O)c1ccc(Cl)cc1	.	.	.	.	29	.
COc1ccccc1NC(=O)CSc1nc(O)c(Cc2ccccc2)c(=O)[nH]1	.	.	.	.	.	.
COc1ccc(/C=C/C(=O)c2cc(F)ccc2OC(=O)c2ccc(OC)c(OC)c2)cc1OC	.	.	.	.	.	.
Cc1ccccc1C(=O)Nc1cccc(NC(=S)NC(=O)c2cccs2)c1	.	.	.	.	.	.
CCCCN(C)c1c(C)nc2ccc(C(=O)NCCOc3ccc(OC)cc3)cn12	.	30	.	.	39	.
O=C(CN1C(=O)NC2(CCc3ccccc32)C1=O)Nc1ccccc1C(F)(F)F (centres undefined)	.	.	.	.	.	.
O=C(CN1CCOCC1)N1c2ccccc2Sc2ccc(Cl)cc21	.	.	.	.	.	.
CC(=O)c1cccc(CN2CCN(Cc3ccc(C)cc3)C(CCO)C2)c1 (centres undefined)	.	.	.	.	40	.
NC(=O)C1CCN(C(=O)c2ccc(NS(=O)(=O)c3ccc(F)c(F)c3)cc2)CC1	.	.	.	.	.	.
O=C(COC(=O)c1ccc(F)cc1F)NC1CC1	.	30.3	.	.	.	.
CC(=O)Nc1ccc(C(=O)CSc2nnc(-c3ccccc3F)n2CCc2ccccc2)cc1	.	.	.	.	.	.
O=c1c2cc(Br)ccc2nc(-c2cccc(C(F)(F)F)c2)n1O	.	.	.	25	.	.
Cc1onc(-c2ccccc2)c1C(=O)NNC(=S)NC(=O)c1ccc2c(c1)OCO2	.	.	55.0	52.0	.	.
CC(=NNC(=O)c1ccncc1)c1ccc2ccccc2c1O	.	.	68.8	70.4	.	.
COc1cccc(CNC(=O)C2(C)CCCCN2C)c1 (centres undefined)	.	.	.	.	.	.
COC(=O)c1ccc(CSc2nc3ccccc3o2)cc1	.	29	.	.	.	.
COc1ccc(-c2c[n+]3c(n2-c2ccccc2)SCC3)cc1	.	.	.	.	62.4	.
CN(CC(=O)Nc1ccc(F)c(F)c1F)C(=O)CCc1nc2sc3c(c2c(=O)[nH]1)CCCC3	.	.	.	.	.	.
CSc1nc(N)nc2c1ncn2CC(=O)NCc1ccc2[nH]ccc2c1	.	.	.	.	.	.
C[C@H]1c2cccc(O)c2C(O)=C2C(=O)[C@]3(O)C(O)=C(C(N)=O)C(=O)[C@@H](N(C)C)[C@@H]3[C@@H](O)[C@@H]21	.	.	.	25.0	.	.
Cn1c(=O)c(=O)n(C)c2cc(S(=O)(=O)CCC(=O)Nc3ccc(C(F)(F)F)cc3)ccc21	.	.	.	.	.	.
NS(=O)(=O)c1ccc(CCNC(=O)CNC(=O)c2ccc(F)cc2)cc1	.	.	.	.	.	.
CC1(c2ccc(OC(F)F)cc2)NC(=O)N(CC(=O)c2ccc3c(c2)OCO3)C1=O (centres undefined)	.	.	36	43	.	.
O=C(c1ccoc1)N1CCCC(Nc2ccc(F)c(F)c2)C1 (centres undefined)	.	.	.	.	.	.
CCOC(=O)c1sc(=S)n(-c2ccccc2)c1C	.	.	.	.	.	.
Clc1ccc(C(c2ccccc2)N2CCNCC2)cc1 (centres undefined)	.	.	.	.	.	.
O=C(C[n+]1ccc(Cc2ccccc2)cc1)Nc1ccc([N+](=O)[O-])cc1Cl	.	.	.	.	86.2	.

Source: PubChem
